# Results published in the supplement of paper PMC10646978.
# ± gives the standard deviation.
# Experiments:
# Conditions in all cases: modulator concentration 10 µM
# [1] = system: RAW-Dual (murine macrophage reporter line); assay: NF-kB reporter (SEAP) activity fold change vs agonist alone; higher = enhanced NF-kB activity
# Summary of the method: (§1)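 Overnight stimulation with a PRR agonist followed pre-incubation for 1 hour at 37 °C with compound at 10 μM final. This was done in RAW-Dual murine macrophage reporter cells seeded at 50 000 per well in 384-well plates. NF-κB (SEAP, QUANTI-Blue absorbance at 620 nm) and IRF (Lucia luciferase, QUANTI-Luc luminescence) were read from the supernatant. Each reporter's fold change relative to the mean agonist-only control on the same plate was averaged over replicate plates.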
# [2] = system: RAW-Dual (murine macrophage reporter line); assay: IRF reporter (Lucia luciferase) activity fold change vs agonist alone; higher = enhanced IRF activity
# Summary of the method: as §1
# [3] = system: RAW-Dual (murine macrophage reporter line); assay: viability score (confluency relative to resting cells, overnight) (fraction); higher = more viable, active = viable (0.7 or more)
# Summary of the method: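 Overnight exposure to 10 μM final compound was carried out on RAW-Dual macrophages in 384-well plates. IncuCyte software generated two confluency masks over all wells imaged with IncuCyte. The viability score gives confluency in relation to resting cells. A compound met the cutoff if each mask exceeded 70% of resting cells.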
# [4] = agonist: CpG ODN 1826 0.5 ug/mL
Compound,"NF-kB reporter [1, 4]",NF-kB reporter ([1]; agonist: LPS 0.1 ug/mL),NF-kB reporter ([1]; agonist: MPLA […]),IRF reporter ([2]; agonist: 3'3'-cGAMP 10 ug/mL),IRF reporter ([2]; agonist: LPS 0.1 ug/mL),IRF reporter ([2]; agonist: MPLA […]),viability score [3]
CCN(CC)CCOC(=O)C(c1ccccc1)c1ccccc1 [Prestw-75],0.712 ± 0.11,1.14 ± 0.14,1.91 ± 0.9,1.2 ± 0.038,0.922 ± 0.09,1.09 ± 0.12,0.91 (active)
COc1cc2nc(N3CCN(C(=O)C4CCCO4)CC3)nc(N)c2cc1OC.Cl (stereo unspecified),0.503 ± 0.069,0.98 ± 0.24,0.904 ± 0.054,0.913 ± 0.055,1.34 ± 0.31,1.07 ± 0.14,0.988 (active)
COC(=O)C1C(c2ccccc2)C(C(=O)Oc2ccc(C(C)=O)cc2)C1c1ccccc1 (stereo unspecified),0.895 ± 0.069,0.939 ± 0.046,1.16 ± 0.1,0.908 ± 0.06,1.17 ± 0.1,1.28 ± 0.15,1.02 (active)
CC(=O)Oc1cccc2c1C(=O)c1c(OC(C)=O)cc(C(=O)O)cc1C2=O,1.14 ± 0.088,1.04 ± 0.077,1.01 ± 0.049,0.971 ± 0.068,0.954 ± 0.033,0.939 ± 0.12,1 (active)
Br.O=S(=O)(c1ccc(-c2csc(Nc3ccc(Br)cc3)n2)cc1)N1CCCCC1,0.859 ± 0.072,1.08 ± 0.088,0.988 ± 0.034,0.938 ± 0.16,1.01 ± 0.042,0.926 ± 0.11,1 (active)
Cc1cccc(-c2cc3nc(C)c(Cl)c(O)n3n2)c1,1.04 ± 0.058,1.04 ± 0.091,0.948 ± 0.025,1.04 ± 0.039,1 ± 0.1,1.04 ± 0.24,0.996 (active)
CS(=O)(=O)N1C2CCC1CC(NC(=O)NC1CCCC1)C2 (stereo unspecified),1.01 ± 0.11,1.03 ± 0.12,0.88 ± 0.059,0.98 ± 0.093,1.21 ± 0.14,1.2 ± 0.26,1.01 (active)
COC1CCN(C2CN(C(=O)CCn3cnc4ccccc4c3=O)C2)CC1,1.05 ± 0.052,1.08 ± 0.092,0.882 ± 0.044,1.01 ± 0.052,1.27 ± 0.076,1.13 ± 0.24,0.994 (active)
CCOC(=O)C(CCc1ccccc1)NC(C)C(=O)N1Cc2ccccc2CC1C(=O)O.Cl (stereo unspecified),1.27 ± 0.31,1.05 ± 0.057,0.977 ± 0.072,0.955 ± 0.046,1.22 ± 0.14,1.3 ± 0.13,0.997 (active)
COc1ccc(OC)c2sc(NC(=O)C(C)C)nc12,0.97 ± 0.075,1.02 ± 0.059,1 ± 0.031,0.837 ± 0.06,0.885 ± 0.11,0.828 ± 0.14,0.993 (active)
Cc1ccc(-n2nc(C(C)(C)C)cc2NC(=O)NCc2cc(F)ccc2Oc2ccc3c(cnn3CCO)c2)cc1,0.878 ± 0.046,0.942 ± 0.15,0.964 ± 0.056,1.06 ± 0.058,1.19 ± 0.22,1.24 ± 0.44,1.01 (active)
CCCC(=O)Nc1ccc(N2CCOCC2)c(Cl)c1,1.09 ± 0.21,1.04 ± 0.098,0.964 ± 0.098,0.875 ± 0.026,1.28 ± 0.22,1.21 ± 0.12,1 (active)
CCc1ccc2oc(-c3ccc(NC(=O)c4ccc(C)c([N+](=O)[O-])c4)cc3)nc2c1,1.02 ± 0.08,1.04 ± 0.059,0.931 ± 0.089,1 ± 0.025,1.6 ± 0.22,1.33 ± 0.16,1.01 (active)
